Bioassay records deposited in PubChem BioAssay by The Scripps Research Institute Molecular Screening Center.
GPR151 activ: activators of human GPR151. PathHunter beta-arrestin GPR151 cells, luminescence. activation, % at 11.2 µM. 1% of 650,000 active. AID 1508602; in the data active = activation above about 4.9%;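 also: 0% = median of compound wells and 100% = cells with positive control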
TEAD-YAP block: TEAD-YAP interaction inhibition | HEK-TIYL cells, TEAD-Gal4/YAP UAS-luciferase luminescence | inhibition, % at 9.12 µM | 1.4% of 640,000 active | AID 1259422; in the data active = inhibition above about 32%;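 also: 0% = median of test compound wells and 100% = reference inhibitor wells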
MITF primary: inhibitors of human MITF | O75030 | AlphaScreen MITF homodimerization, bead proximity signal | 0.91% of 650,000 active | inhibition, % at 2.6 µM; in the data active = inhibition above about 50%;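 also: 0% = vehicle wells with protein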
Target sequence (O75030 whole entry, looked up): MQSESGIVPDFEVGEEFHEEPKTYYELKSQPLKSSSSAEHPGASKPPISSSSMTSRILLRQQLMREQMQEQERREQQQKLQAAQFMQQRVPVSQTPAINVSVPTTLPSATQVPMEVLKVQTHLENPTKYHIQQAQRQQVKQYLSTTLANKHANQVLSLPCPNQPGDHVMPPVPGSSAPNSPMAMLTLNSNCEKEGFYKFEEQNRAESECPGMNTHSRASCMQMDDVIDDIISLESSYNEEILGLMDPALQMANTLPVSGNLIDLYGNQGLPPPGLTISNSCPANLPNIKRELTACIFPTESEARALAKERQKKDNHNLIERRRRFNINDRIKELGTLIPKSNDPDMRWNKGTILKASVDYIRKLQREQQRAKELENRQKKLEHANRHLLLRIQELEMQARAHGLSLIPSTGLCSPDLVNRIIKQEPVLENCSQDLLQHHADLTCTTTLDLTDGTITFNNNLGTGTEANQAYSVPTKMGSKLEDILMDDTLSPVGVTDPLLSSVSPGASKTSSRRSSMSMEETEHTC
FBW7 activator: activators of human E3 ligase FBW7 | Q969H0 | AlphaScreen FBW7–phospho-cyclin E peptide binding, activator screen | AID 1259310 | normalized activity (activation), % at 26.1 µM | 0.13% of 650,000 active; in the data active = normalized activity above about 1.9%;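 also: purified mutant Fbw7 with reduced substrate affinity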
* = called active by the depositor; / = no result shown; ! = a repeat was not active. Most compounds without a hit are left out; they make up all but 3.4% or so of the library.

SMILES | GPR151 activ | TEAD-YAP block | MITF primary | FBW7 activator
COc1cccc(C2=NC(C(C)C)NC(c3cc(Br)ccc3O)C2)c1 (stereo not given) | 0 | 35* | -11 | 0
O=[N+]([O-])c1cnn(Cc2cccc(Cl)c2)c1 | -1 | 0 | 2 | 0
Oc1ccc(C2=Nn3c(nnc3-c3ccccc3Br)SC2)cc1O | 1 | 52* | 25 | 0
O=C1[C@@H]2CCCN2C(=O)[C@H]2CN(Cc3ccccc3Cl)CCN12 | 1 | 37* | 6 | 0
COc1ccc(NC2CC(=O)N(c3ccc(OC)cc3)C2=O)cc1 (stereo not given) | -2 | 0 | -5 | 0
C=CCc1cccc(/C=N/NC(=O)C[n+]2ccccc2)c1O | -1 | 60* | 29 | 0
O=C(Nc1ncc([N+](=O)[O-])s1)c1ccc(Br)cc1 | -8 | 65* | 0 | 0
COc1cc(C2CC(=O)Nc3c2ccc2ccccc32)c(Br)c(OC)c1OC (stereo not given) | 0 | 59* | -18 | 0
Cc1ccc(Oc2coc3cc(OC(=O)c4c(-c5ccccc5)nn(-c5ccccc5)c4Cl)ccc3c2=O)cc1 | -1 | -3 | 10 | 0
COC(=O)C1=C(C(=O)OC)SC(=C2C(=S)C(C)(C)N(C(=O)c3ccccc3)c3ccc(C)cc32)S1 | 1 | -6 | -3 | 0
O=C(O)/C=C/C(=O)Nc1ccc(Oc2ccc(Oc3ccc(NC(=O)/C=C/C(=O)O)cc3)cc2)cc1 | 1 | 39* | -3 | 0
COc1ccc2[nH]c3c(c2c1)CCNC31CCN(CCOc2ccccc2)CC1 | 3 | -25 | 7 | -1
COC(=O)CCCCCN1C(=O)/C(=C\c2ccc(O)c(OC)c2)SC1=S | 0 | 11 | 19 | 0
O=C1N(c2ccccc2)C[C@@H]2C[C@@H](c3cc4ccccc4o3)N3CCC[C@@]123 | -1 | 65* | 1 | 0
CSC1=C(C#N)C(c2ccccc2Cl)C(C(=O)Nc2ccccc2C)=C(C)N1 (stereo not given) | 0 | -4 | 15 | 2.0*
c1ccc2c(c1)Nc1ccccc1C2NNC1c2ccccc2Nc2ccccc21 | 0 | 69* | 0 | 0
O=C(NCc1nc2ccccc2[nH]1)c1cccc(-c2ccc(N3CCOCC3)nc2)c1 | 4 | 43* | 3 | 0
COc1c2occc2cc2ccc(=O)oc12 | -1 | -2 | 1 | 2.0*!
CCc1ccc(OCc2nnc(SC(C)C(=O)OC)n2C)cc1 (stereo not given) | -1 | 8 | 4 | 0
CCCN1CCC2(CC1)NC(=O)N(CC(=O)NCCc1ccc(OC)c(OC)c1)C2=O | 0 | 8 | 15 | 2.7*
O=C(Nc1cccc(I)c1)c1cc([N+](=O)[O-])ccc1Cl | 0 | 45* | 8 | 1
CC(C)CC(c1nnnn1C1CCCCC1)N1CCN(C(=O)c2ccco2)CC1 (stereo not given) | -1 | 1 | -3 | 0
O=C1CCCC2=C1C(c1ccc(F)c(Oc3ccccc3)c1)Nc1ccc(C(=O)c3ccccc3)cc1N2 (stereo not given) | 2 | 8 | 2 | 0
O=C(NCCc1ccc(O)cc1)c1cccc(Nc2ccc(N3CCOCC3)cc2)n1 | 0 | 57* | 2 | 0
CCOC(=O)c1ccc(NC(=O)C(=O)Nc2ccc3nc4n(c(=O)c3c2)CCCCC4)cc1 | -1 | 7 | -2 | 0
SMILES | GPR151 activ | TEAD-YAP block | MITF primary | FBW7 activator
COC(=O)C1=CN(C(C)C)C=C(C(=O)OC)C1c1cccc(OC)c1 | 1 | 6 | 8 | 1
c1ccc2[nH]c(CNc3nc(Nc4ccc(-n5ccnc5)cc4)nc4c3ncn4-c3ccsc3)nc2c1 | -2 | 65* | 3 | 0
COc1ccc(C(=O)COC(=O)c2ccccc2[N+](=O)[O-])cc1 | -7 | 2 | 32 | 0
CCN(CC)S(=O)(=O)c1cccc(C(=O)Nc2ccc(C#N)cc2)c1 | 5 | 47* | 0 | 0
Cc1nnc(NC(=O)CN2CCOCC2)s1 | 1 | -6 | -8 | 0
CCCCCCn1c(N/N=C(/C)CC)nc2c1c(=O)[nH]c(=O)n2C | 0 | -4 | -1 | 0
CC(=O)c1cccc(NS(=O)(=O)c2ccc(NC(=O)c3ccccc3Cl)cc2)c1 | 0 | 39* | 4 | 0
c1ccc(-c2cnc3ccc(NCc4ccccn4)nn23)cc1 | 0 | 39* | -4 | 0
Cc1cc(Cl)ccc1OCC(=O)N/N=C\c1cccs1 | 3 | 3 | 1 | 0
CCc1ccc(C2=CC(c3cccc(OC)c3)n3ncnc3N2)cc1 (stereo not given) | -2 | 30 | 14 | 0
O=C(NCCn1cc(SCC(=O)N2CCOCC2)c2ccccc21)c1ccc(F)cc1 | 1 | 32* | 1 | 0
Fc1ccccc1-c1cnn2c(NCCc3ccccn3)ccnc12 | -3 | 72* | -14 | 0
NC(=O)c1c(NC(=O)CCN2C(=O)c3ccccc3C2=O)sc2c1CCCC2 | 0 | 6 | -6 | 0
COc1cc2cc(C)c3nnc(SCC(=O)O)n3c2cc1OC | 0 | -5 | 16 | 0
CNC(=O)c1ccccc1Nc1cc(Nc2ccc(OC3CCN(C)CC3)cc2OC)ncc1C(F)(F)F | 0 | 74* | 14 | 0
CCOC(=O)c1c(NC(=O)Cc2ccccc2)sc2c1CCN(C(=O)OCC)C2 | 0 | 2 | -4 | 5.2*
Oc1ccc(CN2CCN(c3ccccc3)CC2)c2cccnc12 | 0 | 5 | 31 | 0
CC(=O)Nc1ccc2c(c1)nc(CN1CCN(C(C)=O)CC1)n2C | -1 | -5 | -24 | 0
CCN1CCN(CC(=O)Nc2ccc(C)cc2)C(=O)C1=O | 1 | -9 | 7 | 0
O=C(NCCn1ncc2c(N3CCN(c4ccccc4)CC3)ncnc21)c1ccccc1F | 0 | 48* | -12 | 0
CC(=O)Nc1ccc(-c2csc(Nc3ccc([N+](=O)[O-])cc3)n2)cc1 | -1 | 1 | -1 | 0
Cc1cnc(Nc2cccnc2)nc1NCc1ccccc1 | 4 | 33* | 3 | 0
COc1ccc(/C=C2\SC(=O)NC2=Nc2ccc(C)cc2)c(OC)c1 | 1 | 58* | -4 | 0
